# Assay results as given in ChEMBL document CHEMBL4513216, “Probing the Open Global Health Chemical Diversity Library for Multistage-Active Starting Points for Next-Generation Antimalarials” (ACS Infect Dis, 2020).
# In all, about 69,000 compounds went through this assay and about 8,600 (12%) showed an effect of 50% or more. The entries come from a sample that favours strong results as a whole.
# Tested on: Plasmodium berghei
# Test: Screen against P. berghei liver stage (PbLuc), transformed with Luciferase, at 10uM
# Type: functional, HepG2
# Conditions: tested at 10 uM
row,SMILES,INHIBITION
1,CCN(CCNC(=O)c1ccccc1OCCOC)C1CC1,58.8%
2,CC1CCCCN1C(=O)c1nc2c(n1C(C)C)CCN(C)C2 (stereo unspecified),58.5%
3,N#CC1(c2ccccc2)CCN(C(=O)C2CCCN(CC(N)=O)C2)CC1 (stereo unspecified),61%
4,CN(CCC#N)C(=O)CCOc1cccc(F)c1,-13.4%
5,COCCn1ccc2c(C(=O)NC(C)C)cccc21,1.8%
6,CNC(=O)N1CC[C@@H]2CN(Cc3cccnc3)S(=O)(=O)[C@@H]2CC1,22.2%
7,CS(=O)(=O)N[C@@H]1CN(Cc2ccc3ncccc3c2)C[C@H]1O,23.9%
8,O=C(CCn1cncn1)NCC1CCS(=O)(=O)C1 (stereo unspecified),84.2%
9,CN(C)c1ncnc2c1CCN(C(=O)c1sccc1S(N)(=O)=O)C2,-9.18%
10,Cc1nn(C)c(Cl)c1C1CCCN1c1ncnc2sccc12 (stereo unspecified),42.6%
11,CS(=O)(=O)NCC1(c2ccccc2Br)CC1,46.6%
12,CC(C)c1cc(C(=O)N2CC[C@@H](c3ccc4c(c3)OCO4)[C@H](O)C2)[nH]n1,15.6%
13,Nc1ccnc(N2CCCC(CO)(Cc3cccc(Cl)c3)C2)n1 (stereo unspecified),44.9%
14,CC(C)c1nc(CC(=O)Nc2cnccc2O)cs1,29.4%
15,CC(Cn1cccn1)n1cnc2cccc(F)c2c1=O (stereo unspecified),30%
16,O=C(Nc1cc(CSCCO)ccn1)c1ccc(Cl)o1,38.3%
17,Cc1ccc(-c2nnc(CN3CCCCC3Cn3cncn3)o2)cc1 (stereo unspecified),-29.8%
18,CC(Cn1ccnc1)NCc1cc(Br)c2c(c1)OCO2 (stereo unspecified),-7.72%
19,COc1ccc(C(=O)N2CCCC(C)C2)cc1F (stereo unspecified),28.5%
20,OCCCN1CCCC1c1nc(Cc2ccc(F)cc2)no1 (stereo unspecified),14.9%
21,O=C(CCn1cncn1)NCC(c1ccco1)N1CCCCC1 (stereo unspecified),3.73%
22,COc1ccc(C(=O)C2CCCN(Cc3cccc(F)c3)C2)c(OC)c1 (stereo unspecified),76.9%
23,O=C(NCc1ccco1)N1CCOC(c2ccccc2Cl)C1 (stereo unspecified),8.12%

row,SMILES,INHIBITION
1,CCOC(=O)[C@]12CCCN(Cc3ccsc3)C[C@H]1CN(CCOC)C2,-74.6%
2,CCN(CC)CCCNC(=O)Nc1c(C)cccc1C(C)C,7.3%
3,CC(=O)N1CCCN(C(=O)NC(C)Cn2cccn2)CC1 (stereo unspecified),21.6%
4,Cc1ccc(N2CCC3(CN(CCO)CCC3(F)F)C2)nn1 (stereo unspecified),39.5%
5,c1cnc(N2Cc3nccn3CC(COc3cccnc3)C2)nc1 (stereo unspecified),-13.2%
6,OCc1cccc(OCc2ccon2)c1,36.8%
7,Cc1cc(C2CCCN(Cc3nnc(Cc4ccccc4)o3)C2)n[nH]1 (stereo unspecified),17%
8,O=S1(=O)NC2(CCCN(Cc3ccc(Cl)cc3)C2)COc2ccccc21 (stereo unspecified),27.5%
9,COc1cc(CNCC(O)c2ccccc2F)cc2c1OCO2 (stereo unspecified),-9.37%
10,CC(=O)N[C@@H]1CN(Cc2nc3ccccc3[nH]2)C[C@H]1c1ccc(C)o1,39%
11,CCOCCC(=O)NCC(C)c1ccsc1 (stereo unspecified),32%
12,COc1ccc(OCCCNCCn2cccn2)cc1,64.7%
13,CN1CC2(CCN(C(=O)c3cccnc3)CC2)c2cccc(F)c21,31.5%
14,O=C(Nc1ccnc2ccnn12)c1ccc(N2CCC(O)CC2)cc1,38.1%
15,Cc1nn(C)cc1S(=O)(=O)NCC(C)Cn1cc(Cl)cn1 (stereo unspecified),18.4%
16,CN(C)S(=O)(=O)NCc1cccnc1Oc1ccc(F)cc1F,31.7%
17,CCN1CCN(S(=O)(=O)c2ccc(Cc3cc(C)n[nH]c3=O)cc2)CC1,9.96%
18,CC(C)Oc1ncccc1CNC(=O)c1ccccn1,-48.4%
19,Fc1cnc(N2CCC3(CC2)CN(Cc2ccccn2)CCO3)nc1,-3.51%
20,Cc1ccc(CC2CCCN(S(C)(=O)=O)C2)nc1 (stereo unspecified),21.9%
21,O=C(c1cc2c(F)cccc2[nH]1)N1CCCCC1Cn1cccn1 (stereo unspecified),-4.94%
22,CCCS(=O)(=O)NCc1cccnc1OCc1ccccc1,50.4%
23,Cc1cnn(CC2CCCN2c2ncnc3sccc23)c1 (stereo unspecified),56.1%

row,SMILES,INHIBITION
1,CC(C)CN1C(=O)CO[C@@H]2CN(C(=O)N3CCOCC3)C[C@H]21,29%
2,CCOc1ncccc1NC(=O)c1ccc(C(C)=O)s1,7.24%
3,Cc1cscc1C(=O)Nc1cc(CSCCO)ccn1,52.2%
4,N#Cc1c(Cl)nsc1NCCCN1C(=O)COc2ccccc21,62.4%
5,Cc1occc1C(=O)N1CCC2(CCN(Cc3nccs3)C2)CC1,1.81%
6,CC(C)n1cc(C(=O)NC2CN3CCC2CC3)c2ccccc21 (stereo unspecified),50.8%
7,CC(NC(=O)c1ccc(Cl)cc1)c1nnc(SCC(N)=O)n1C (stereo unspecified),12.315%
8,O=C(c1ccc(Cn2cnnn2)cc1)N1CCC(c2ccncc2)CC1,-23%
9,COCC1CN(c2ccc(C#N)c(Cl)c2)CCO1 (stereo unspecified),96.1%
10,CN(C)CCn1c2c(ccc1=O)CCN(C(=O)c1cccs1)CC2,13.5%
11,Cc1cnn(CCNCc2ccc(OCc3cscn3)cc2)c1,85.1%
12,Cc1cccc(CN2C[C@@H]3CN(C(=O)c4cnoc4C)C[C@@H]3C2=O)n1,1.34%
13,Cc1ncc(CNC2CC(=O)N(CCc3ccc(F)cc3)C2)n1C (stereo unspecified),14.5%
14,Cc1cncc(C2CCN(Cc3ccncc3)CC2)n1,23.3545%
15,COCC1CN(c2ccc(Cl)cc2C#N)CCO1 (stereo unspecified),53.4%
16,Cc1cc(C2CCCN(Cc3nc(Cc4ccccc4)no3)C2)n[nH]1 (stereo unspecified),79.7%
17,CNc1cc(C2CCCNC2)nc(C)n1 (stereo unspecified),16.4875%
18,N#CC1(c2ccccc2)CCN(C(=O)CN2C(=O)CCNC2=O)CC1,30.1%
19,COc1ccc(C(=O)C2CCCN(Cc3ccccc3O)C2)c(OC)c1 (stereo unspecified),-20.5%
20,Cc1cccc(CS(=O)(=O)c2nnc([C@@H](N)Cc3ccccc3)o2)c1,23.1%
21,CC(C)(C)c1ncc(C(=O)NCCNS(C)(=O)=O)s1,-33.9%
22,CCC1CCCCN1C(=O)CCn1cnc2sccc2c1=O (stereo unspecified),25.4%
23,Cc1nc(C)n(C2CCCN(C(=O)Cc3cn4ccccc4n3)C2)n1 (stereo unspecified),25.4%

row,SMILES,INHIBITION
1,O=C1CC(NCc2ccncc2)CN1CCc1cccc(Cl)c1 (stereo unspecified),44.8%
2,CN1C(=O)c2ccc(C(=O)N(Cc3cnn(C)c3)C3CC3)cc2C1=O,23.8%
3,CCc1nnc(CN(C)c2nccc(N3CCCC(O)C3)n2)o1 (stereo unspecified),42.1%
4,CC(C)NC(=O)C1CN(Cc2ccc(F)cc2)CC12CCOCC2 (stereo unspecified),-15.7%
5,CCC(CC)(CNC(=O)OC(C)(C)C)NC(=O)c1cnccn1,67.4%
6,O=C(Nc1cnn(Cc2ccc(Cl)cc2)c1)N1CCCC1CO (stereo unspecified),-31.1%
7,COCC(NC(=O)c1cn(-c2cccc(Cl)c2F)nn1)C1CC1 (stereo unspecified),51.2%
8,Cn1cccc1C(=O)NCc1ccnc(C2CCCOC2)n1 (stereo unspecified),39.8%
9,COCCOc1ccc(NC(=O)C2CC(=O)N(CC3CC3)C2)cn1 (stereo unspecified),4.71%
10,CCOCC(=O)N1CCC(c2cc3ncccc3c(O)n2)CC1,0.301%
11,Cc1ccc(CN(C)C(=O)Cn2nc(-c3ccc(F)cc3)oc2=O)cc1,30.8%
12,O=C(COc1ccc(C(F)(F)F)cc1)N1CCOCC1c1ncon1 (stereo unspecified),11.9%
13,CCC(C(=O)Nc1ccc2nc(C)oc2c1)N1CCCC1=O (stereo unspecified),71.2%
14,Cc1cccc(C(C(=O)NCc2cc(C)[nH]n2)N(C)C)c1 (stereo unspecified),3.69%
15,Cc1c2ncn(CC(=O)NC(C)C)c(=O)c2nn1C,48.5%
16,COc1cc(C(=O)N2CCCC(CNS(C)(=O)=O)C2)ccc1C (stereo unspecified),7.12%
17,Cc1ncc2c(c1C(=O)O)CCN(c1ncc(F)cn1)C2,7.24%
18,CCOC(=O)c1sc2ccsc2c1CNS(C)(=O)=O,7.925%
19,Cc1cc(NC(=O)C2CCCN(C(=O)NCC(C)C)C2)ccn1 (stereo unspecified),-15.8%
20,Cc1ccc(CN2CCC(F)(F)C3(CCN(c4cnccn4)C3)C2)o1 (stereo unspecified),35.1%
21,Cc1c(I)cccc1C(=O)NCc1nnc[nH]1,51.5%
22,CCOC(=O)c1sc2ccsc2c1CNC(=O)C(C)OC (stereo unspecified),17.8%
23,Fc1ccc(-c2noc3c2CN(CC2CC2)CC3)cc1F,52.7%

row,SMILES,INHIBITION
1,O=S1(=O)NCC2(CCN(Cc3ccncc3)CC2)Oc2ncccc21,44.1%
2,Fc1ccc(NC2CCCN(Cc3ccncc3)C2)cc1 (stereo unspecified),-10.6%
3,CCc1nnc2n1CCN(C(=O)c1cn(-c3ccccc3)nn1)C2,-1.15%
4,CCn1c(SCC(=O)N2CCOCC2)nc2cc(C)[nH]c2c1=O,2.69%
5,Fc1ccccc1Cc1noc(CN2CCC(N3CCSCC3)CC2)n1,75.2%
6,CC(C)CC1SCC(=O)Nc2c1cnn2-c1ccccc1F (stereo unspecified),13%
7,CCN1CCN(S(=O)(=O)c2cc(C)c(Cl)cc2Cl)CC1,43.5%
8,COCCC1(C(=O)O)CCCN(Cc2cc3c(cc2Cl)OCO3)C1 (stereo unspecified),58.5%
9,Cc1cnc(CN2CCCC(c3cc(C)[nH]n3)C2)cn1 (stereo unspecified),35.9%
10,O=C(CCn1cncn1)NCC1CCOC1 (stereo unspecified),54.5%
11,COc1ncccc1CNC(=O)N1CCCC1c1ccsc1 (stereo unspecified),-24.2%
12,CC(C)CCNC(=O)Cc1cnc(-n2cccc2)s1,37.4%
13,O=C(c1ccc2nncn2c1)N1CCCC1c1noc(C2CC2)n1 (stereo unspecified),15.1%
14,Cc1nc(CN2C[C@@H]3CN(C(=O)c4ccoc4C)C[C@@H]3C2)cs1,1.48%
15,CCNC(=O)NC(=O)CNC(C)(C)c1ccc2c(c1)OCO2,-12.2%
16,CCN1CCC(NC(=O)CN2CC(n3nc(C)cc3C)C2)CC1,23.5%
17,COc1ccccc1CCNS(=O)(=O)N1CCOCC1,8.38%
18,COCC(=O)N1CCc2ccc(=O)n(Cc3csc(C)n3)c2CC1,2.41%
19,Fc1cnc(N2CCOC3(CCN(Cc4cccs4)CC3)C2)nc1,48.4%
